This is a sample that favours compounds with a hit; in the whole collection about 2.9% have one here.
KDM5B inhibitor – KDM5B demethylase inhibition | AID 1347165 | 220,000 compounds, 2.6% hits | Potency, µM (titrated, usually from 57.7 µM), actives largely listed as inhibitors | KDM5B demethylase, FDH-coupled NADH fluorescence (FDH is formaldehyde dehydrogenase); note: potency is the fitted concentration of half-maximal effect; 0% is about no effect; nearly all actives have a fitted effect of over 70% in size
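Here, H3K4me3 peptide (12.5 µM in substrate mix) is demethylated by KDM5BΔAP, 200 nM final, after 10 min compound exposure. Formaldehyde product is coupled through FDH (0.25 U/mL in mix) to NADH fluorescence; 30-min ΔRFU feeds dose-response curves.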
IP6K1 inhibitor – blocks human inositol hexakisphosphate kinase 1 | Q92551 | IP6K1 kinase, ADP-Glo luminescence, 2 h; hits give low values | activity change, % (series mostly up to about 58 µM) | 140,000 compounds, 0.81% hits | AID 1645851; in the data active = activity change below about -25%; note: % is set by controls: 0 for no effect and ±100 for the full control effect
Target sequence (Q92551 whole entry, looked up): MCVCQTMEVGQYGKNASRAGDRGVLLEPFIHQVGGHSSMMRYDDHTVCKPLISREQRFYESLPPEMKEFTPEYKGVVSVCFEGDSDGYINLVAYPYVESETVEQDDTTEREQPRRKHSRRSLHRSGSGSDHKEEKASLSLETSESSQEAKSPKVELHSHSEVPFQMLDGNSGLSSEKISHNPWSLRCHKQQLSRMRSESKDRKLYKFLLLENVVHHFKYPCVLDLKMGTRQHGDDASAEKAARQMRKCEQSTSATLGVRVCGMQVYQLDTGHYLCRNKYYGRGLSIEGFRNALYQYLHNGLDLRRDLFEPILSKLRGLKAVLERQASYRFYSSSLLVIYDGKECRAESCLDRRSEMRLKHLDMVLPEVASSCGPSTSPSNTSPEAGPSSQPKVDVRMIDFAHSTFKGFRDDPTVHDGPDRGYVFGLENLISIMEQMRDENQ
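ADP-Glo luminescence measures ADP made by human IP6K1 during a 2 h RT reaction with ATP/IP6 (mix at 1.3 mM/130 uM); top library doses 57.5 and 19.1 uM final.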
HEK293 viab – counter-screen for SNCA expression inhibitors: cell viability; HEK-293-SNCA-luc viability, GF-AFC fluorescence, 24 h; Potency, µM (doses to about 57.1 µM), for inactives: top-dose activity change, negative = cytotoxicity, most hits filed as cytotoxic; 150,000 compounds, 0.12% hits; AID 1671193;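 note: potency is the fitted concentration of half-maximal effect; 0% = DMSO-treated cells and -100% = medium-only wells without cells; nearly all actives have a fitted effect of over 30% in size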
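HEK-293-SNCA-luc cells (1500/well) plated 24 h, then exposed 24 h to a dilution series; GF-AFC added 30 min at 37C, fluorescence 405/540 nm; normalised to medium-only and DMSO wells, Hill fit.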
SNCA expr inhib – reduces expression of the alpha-synuclein gene. HEK-293 SNCA-luciferase knock-in, luminescence, 24 h. Potency, µM (highest dose often 57.2 µM), without a hit: top-dose activity change, negative = inhibition, hits mostly inhibitors. 140,000 compounds, 0.17% hits. AID 1671194;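 note: potency is the fitted concentration of half-maximal effect; plate controls were DMSO cells for no effect and cell-free wells for full effect; nearly all actives have a fitted effect of over 45% in size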
* = called active by the depositor; i = inactive; u = inconclusive; x = not tested or not shown; [ ] = remark or other dose. Unless noted, calls come from the whole dose curve; as a rule, active = well fitted curve in the direction sought with a large enough effect; inconclusive = small, poorly fitted or top-dose-only effect, or another doubt; inactive = no such curve, though single readings can be large; an effect the other way counts as inactive or inconclusive.

SMILES	KDM5B inhibitor	IP6K1 inhibitor	HEK293 viab	SNCA expr inhib
COc1ccc(NC(=O)c2ccc(-c3nnc4ccc(NC(=O)C5CCC5)cn34)cc2)cc1	u	-1	-5%	28%
O=C(O)Cn1ccc2cc(OCCc3cccc(-c4ccccc4)c3)cnc21	u	-15	5%[87.6 µM]	1%[87.6 µM]
CN1CCOc2c(C(=O)NCc3cnn(C)c3)cc(-c3ccccc3O)cc21	28µM*	-15	-9%[87.6 µM]	10%[87.6 µM]
CCc1noc(-c2ccn3c(CNC(=O)c4cccc(OC)c4)nnc3c2)n1	28µM*	20	3%	-10%
O=C(N[C@H]1CCN2C(=O)c3cc(-c4cccs4)ccc3NC(=O)[C@H]12)c1cccc(F)c1	28µM*	-10	-9%	5%
COCCNc1ncc(-c2cccc(OC)c2)c2c1OCC2	35µM*	8	7%[87.6 µM]	134%[87.6 µM]
CC(=O)N1CCC(C(=O)NCc2nnc3ccc(-c4ccc(C)cc4)nn23)CC1	32µM*	-16	5%	-1%
O=C(NCc1ccco1)[C@@H]1Cc2nc[nH]c2CN1Cc1ccc(Cl)cc1	u	9	-5%[87.6 µM]	u
Cc1cn2nc(C(=O)NCCCc3ccccc3)cc2c(N2CCCC2)n1	25µM*	5	2%	6%
Cn1c(COc2ccc(Cl)cc2Cl)n[nH]c1=S	i	x	x	x
COc1cc(F)cc(-c2cccc(CCOc3cnc4c(ccn4CC(=O)O)c3)c2)c1	32µM*	-10	-1%[87.6 µM]	-11%[87.6 µM]
CN(C)CCNC(=O)c1cccnc1N1CC2CC(C1)[C@H]1CCCC(=O)N1C2 (some centres undefined)	u	6	18%	4%
CCn1nccc1C(=O)N1CCC2(CC1)CCC(O)(CN(C)C)CC2	20µM*	5	7%	6%
COc1cc(F)cc(-c2ncc3c(n2)OCCN(Cc2ccc(F)cc2F)C3=O)c1	u	-10	-1%[87.6 µM]	67%[87.6 µM]
O=C1Nc2ccc(-c3ccccc3)cc2C(=O)N2CC[C@H](NS(=O)(=O)c3cccs3)[C@@H]12	i	-6	1%	u
COc1ncc(-c2cc(C(=O)NCc3cnn(C)c3)c3c(c2)N(C)CCO3)cn1	i	-18	-1%[87.6 µM]	-4%[87.6 µM]
COc1cc(OC)c(OC)cc1/C=C1\N=C(SC)SC1=O	i	x	x	x
O=C(CCC1CCN(S(=O)(=O)c2ccccc2)CC1)NCc1ccc(F)cc1	i	8	-5%	3%
Cc1cc(C[C@@H]2COC[C@@H]2NC(=O)c2cnn3cc(CCO)cnc23)on1	28µM*	-8	3%	-12%
Cc1ccc2c(c1)N(C(=O)N1CCC(C(=O)NCCc3ccccc3)CC1)CC(C)O2 (centres undefined)	i	7	-11%	-3%
COc1ncccc1-c1cnc2[nH]cc(CC(=O)Nc3cc(C)nn3C)c2c1	40µM*	-13	-6%[87.6 µM]	12%[87.6 µM]
Cc1ccc(S(=O)(=O)c2nnn3c2nc(N2CCCCC2)c2ccccc23)cc1	i	32	2%	-20%
O[C@@H]1C[C@@H](c2nc(-c3ccccn3)no2)N(Cc2cc3ccccc3o2)C1	32µM*	12	-2%[87.6 µM]	94%[87.6 µM]
Cc1cccc(NC(=O)[C@@H]2COCC(=O)N2Cc2ccc(F)cc2)c1	x	-13	-13%	6%
Cc1ccc(-c2cc3c(=O)n(CCNC(=O)c4cc(F)ccc4F)ccn3n2)cc1C	u	-10	1%	87%
SMILES	KDM5B inhibitor	IP6K1 inhibitor	HEK293 viab	SNCA expr inhib
CC(C)CNC(=O)CNC(=O)CC1CCCCC1	i	x	x	x
Cc1ncc(CO)c(CN2CCCC23Cc2ccccc2CNC3=O)c1O (centres undefined)	79µM*	-8	8%	-3%
COc1ccc(C(=O)Nc2ccc(-c3noc([C@@H]4CCCN4Cc4ccc(C(F)(F)F)cc4)n3)cn2)cc1	28µM*	-3	-8%	-24%
C1CCC(c2nc(CCOCC3CCCC3)no2)NC1 (centres undefined)	28µM*	2	-3%	-10%
O=S(=O)(NCC1Cn2cccc2CN1Cc1cccnc1)c1ccc(F)cc1 (centres undefined)	28µM*	-10	13%	6%
CCCn1cnc2c1CN(S(=O)(=O)c1cccc(C(F)(F)F)c1)[C@H](C(=O)OC)C2	32µM*	3	-1%[87.6 µM]	-15%[87.6 µM]
Oc1ccc(NCc2ccc(OCc3ccccc3)cc2)cc1	u	-1	-15%	7%
CCOC(=O)c1cc2c(=O)n3ccccc3nc2n(Cc2ccco2)c1=NC(=O)c1c(F)cccc1Cl	u	-60*	u	u
O=c1c(=O)n(-c2ccc(F)cc2)ccn1Cc1c(F)cccc1Cl	i	x	x	x
C#CCNC(=O)c1nc(-c2cccnc2)c2cnccn12	i	12	11%[87.6 µM]	8%[87.6 µM]
N#Cc1cccc(CN2CCCCC23Cc2ccccc2CNC3=O)c1 (centres undefined)	i	-15	-15%	-23%
COc1ccc(NC(=O)c2cc3c(N4CCSCC4)nc(C)cn3n2)c(OC)c1	u	2	8%	7%
COc1ccc(CN2C[C@H](O)C[C@H]2c2nc(-c3cccc(C)c3)no2)c2ccccc12	22µM*	-13	-7%[87.6 µM]	114%[87.6 µM]
O=C(Nc1ccc2nnc(-c3ccc(C(=O)N4CCSCC4)cc3)n2c1)C1CCC1	28µM*	-6	-2%	4%
Cc1cccc(Cn2c(SCCN3CCOCC3)nc3c2c(=O)[nH]c(=O)n3C)c1	i	x	x	x
O=C(c1nccc2ccccc12)N1CCc2c(nc(-c3ccc(F)cc3)[nH]c2=O)C1	u	18	-10%	-11%
CC(C)CNC(=O)c1cc(-c2ccccc2F)cc2c1OCCN2Cc1cccnc1	32µM*	-21	u	u
COc1ccc(CNC(=O)N[C@@H]2CN(c3ncccn3)C[C@H]2CN(C)C)cc1	28µM*	5	16%	-1%
Cc1ccc(-c2ccc3nnc(CNC(=O)Cc4cccc(F)c4)n3n2)cc1C	u	14	-5%	-10%
Cn1c(=O)[nH]c(=O)c2c1nc(N1CCc3ccccc3C1)n2Cc1ccccc1Cl	i	x	x	x
CCn1ccc(C(=O)N2CCC3(CC2)c2[nH]c4ccc(OC)cc4c2CCN3C)n1	22µM*	4	1%[12.5 µM]	21%
C[C@]1(CO)[C@H]2Cc3sc(-c4ccccc4)nc3[C@@H](CC(=O)N3CCOCC3)[C@]2(C)CC[C@H]1O	u	-8	2%	u
c1ccc(-c2cnc(Nc3ccncc3)c3c2CCO3)cc1	u	-14	-25%[87.6 µM]	52%[87.6 µM]
O=C(O)c1cc(/C=C/c2csc(-c3ccccn3)n2)nc2cc(F)ccc12	i	x	x	x
Cc1nc2ncccn2c1C(=O)N[C@H]1CCOC[C@H]1C1CCOCC1	28µM*	7	5%	-6%
COc1ccc(-c2ccnc(N[C@H]3CO[C@H]4[C@@H]3OC[C@@H]4NC(=O)CCC(=O)O)n2)cc1	u	-8	4%[87.6 µM]	1%[87.6 µM]
CNCc1cc(Br)c(OCc2ccccc2)c(OC)c1	i	x	x	x
CNC(=O)c1cc(C)nc2onc(C3CCN(C(=O)Cc4ccccn4)C3)c12 (centres undefined)	x	-2	x	x

From PubChem
